PubChem BioAssay (NCI)
Several values for one entry are separate records, joined by “and”; a condition that tells them apart may be missing. Equal values may be shown once. The panel holds about 83,000 compounds, 20% with a hit somewhere; the sample as a whole holds those more often.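 Plates (96-well) were seeded with cells, treated with compound at one concentration, and incubated for 48 hours before percent growth was determined.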 Activity calls are given as the source filed them. The calls were made as follows: active = growth percent below 10; inactive = the rest.

How the values were obtained:
Experiment in all cases: NCI-60 one-dose screen, 48 h (100 = growth as untreated, 0 = no growth, -100 = all killed)
Conditions in all cases: 10 µM unless noted
HCT-15 colon = test system: HCT-15 colon
HT29 colon = test system: HT29 colon
SNB-75 CNS = test system: SNB-75 CNS
SNB-19 CNS = test system: SNB-19 CNS
U251 CNS = test system: U251 CNS
PC-3 prostate = test system: PC-3 prostate
SK-MEL-5 melanoma = test system: SK-MEL-5 melanoma
SK-MEL-28 melanoma = test system: SK-MEL-28 melanoma
SK-MEL-2 melanoma = test system: SK-MEL-2 melanoma
EKVX NSCLC = test system: EKVX NSCLC
SN12C renal = test system: SN12C renal
UO-31 renal = test system: UO-31 renal
TK-10 renal = test system: TK-10 renal
ACHN renal = test system: ACHN renal
CAKI-1 renal = test system: CAKI-1 renal
CCRF-CEM leukemia = test system: CCRF-CEM leukemia
MOLT-4 leukemia = test system: MOLT-4 leukemia
LOX IMVI melanoma = test system: LOX IMVI melanoma
A498 renal = test system: A498 renal
UACC-62 melanoma = test system: UACC-62 melanoma

Measured: growth

CCC(=O)Sc1ccccc1C(=O)Nc1ccc(Cl)cc1
inactive: HCT-15 colon 46% | HT29 colon 17% | SNB-75 CNS 76.7% | SNB-19 CNS 76.1% | U251 CNS 36.5% | PC-3 prostate 66.9% | SK-MEL-5 melanoma 25.2% | SK-MEL-28 melanoma 49.8% | SK-MEL-2 melanoma 133% | EKVX NSCLC 29.5% | SN12C renal 49.5% | UO-31 renal 61.6% | TK-10 renal 69.4% | ACHN renal 73.2% | CAKI-1 renal 31.9% | CCRF-CEM leukemia 27.1% | MOLT-4 leukemia 30.9%

CN=C(N)N/N=C(\C)c1ccc2c(c1)Cc1cc(/C(C)=N/NC(N)=NC)ccc1-2
active: HCT-15 colon 2.4% | HT29 colon -49.7% | SNB-75 CNS -46.5% | SNB-19 CNS -43.6% | U251 CNS -78.9% | SK-MEL-5 melanoma -89.9% | LOX IMVI melanoma -49.3% | SK-MEL-2 melanoma -60.6% | EKVX NSCLC 6.23% | SN12C renal -49.4% | UO-31 renal 6.24% | TK-10 renal -4.01% | ACHN renal -49.9% | A498 renal -32.7% | CCRF-CEM leukemia -3.32% | MOLT-4 leukemia -10.8%
inactive: PC-3 prostate 15.9% | CAKI-1 renal 23.4%

NC(=S)N/N=C\c1nccc2c(C(F)(F)C(F)(F)C(F)(F)F)cccc12
active: HT29 colon 8.84% | U251 CNS -9.91% | PC-3 prostate 9.51% | SK-MEL-5 melanoma -54.7% | UACC-62 melanoma -39.8% | UO-31 renal -31.9% | ACHN renal -0.888% | CAKI-1 renal -5.07% | CCRF-CEM leukemia -8.14% | MOLT-4 leukemia -30.9%
inactive: HCT-15 colon 28.2% | SNB-75 CNS 20.2% | SNB-19 CNS 21.8% | EKVX NSCLC 11.8% | SN12C renal 15.6% | TK-10 renal 11.9%

O=C1C=CC(=O)N1C1c2ccccc2-c2ccccc21
inactive: HCT-15 colon 61.6% | HT29 colon 92.9% | SNB-75 CNS 74.9% | SNB-19 CNS 105% | U251 CNS 92.8% | PC-3 prostate 94.1% | SK-MEL-5 melanoma 105% | LOX IMVI melanoma 93.9% | SK-MEL-28 melanoma 104% | EKVX NSCLC 105% | SN12C renal 94.2% | UO-31 renal 75.5% | TK-10 renal 51.4% | ACHN renal 57.8% | CAKI-1 renal 55.7% | A498 renal 93.8% | CCRF-CEM leukemia 30.4% | MOLT-4 leukemia 33.8%

CC(=O)C(=Cc1ccc(C=C(C(C)=O)C(C)=O)cc1)C(C)=O
inactive: SNB-75 CNS 73.1% | SNB-19 CNS 19.1% | SK-MEL-5 melanoma 72.8% | SK-MEL-2 melanoma 70.8% | EKVX NSCLC 94.2% | SN12C renal 17.4% | A498 renal 94.1%
active: HCT-15 colon -32.7% | HT29 colon -60.5% | U251 CNS -23.7% | PC-3 prostate 2.43% | LOX IMVI melanoma -97.8% | SK-MEL-28 melanoma -34.8% | UO-31 renal -12.2% | TK-10 renal 5.12% | ACHN renal -33.5% | CAKI-1 renal -50.7% | CCRF-CEM leukemia -5.86% | MOLT-4 leukemia 6.74%

Cn1c2ccccc2c2nnc(N/N=C/c3ccccn3)nc21
active: SK-MEL-5 melanoma -44.1% | UACC-62 melanoma -6.2% | EKVX NSCLC -11.9% | UO-31 renal 4.82% | TK-10 renal -18.9% | ACHN renal -4.67% | CAKI-1 renal -21.1% | CCRF-CEM leukemia -37.2% | MOLT-4 leukemia -21.7%
inactive: HCT-15 colon 27.6% | HT29 colon 37% | SNB-75 CNS 31% | SNB-19 CNS 26.1% | U251 CNS 14.2% | PC-3 prostate 28.4% | SK-MEL-2 melanoma 51.3% | SN12C renal 12.3% | A498 renal 34.5%

Cc1cc(C(C)(CC(C)C)c2ccc(O)c(C)c2)ccc1O
inactive: HCT-15 colon 85.5% | HT29 colon 98.7% | SNB-75 CNS 75.8% | SNB-19 CNS 109% | U251 CNS 94.3% | PC-3 prostate 93.2% | SK-MEL-5 melanoma 97.5% | LOX IMVI melanoma 97% | SK-MEL-28 melanoma 114% | SK-MEL-2 melanoma 104% | EKVX NSCLC 89.5% | SN12C renal 85.6% | UO-31 renal 84.6% | TK-10 renal 141% | ACHN renal 83.3% | CAKI-1 renal 73.3% | A498 renal 101% | CCRF-CEM leukemia 92% | MOLT-4 leukemia 80.8%

NC(=S)N/N=C/c1ccc(Cl)s1
inactive: HCT-15 colon 101% | HT29 colon 108% | SNB-75 CNS 108% | SNB-19 CNS 101% | U251 CNS 101% | PC-3 prostate 101% | SK-MEL-5 melanoma 97.2% | LOX IMVI melanoma 101% | SK-MEL-2 melanoma 105% | EKVX NSCLC 76.6% | SN12C renal 101% | UO-31 renal 100% | TK-10 renal 105% | ACHN renal 109% | CAKI-1 renal 98.1% | A498 renal 97.1% | CCRF-CEM leukemia 94.6% | MOLT-4 leukemia 99.2%

O=C(Nc1ccccc1)c1cc(Cl)ccc1O
inactive: HCT-15 colon 64.1% | HT29 colon 89% | SNB-75 CNS 64% | SNB-19 CNS 41.3% | U251 CNS 59.1% | PC-3 prostate 66.5% | LOX IMVI melanoma 79.8% | EKVX NSCLC 88.2% | SN12C renal 61.8% | UO-31 renal 49.7% | TK-10 renal 53.5% | ACHN renal 57.3% | CAKI-1 renal 49.6% | CCRF-CEM leukemia 68% | MOLT-4 leukemia 77.2%
active: SK-MEL-5 melanoma 7.81% | SK-MEL-2 melanoma -6.3% | A498 renal -4.6%

CCC(c1cccc(O)c1)C(CC)c1cccc(O)c1 (stereo not given)
inactive: HCT-15 colon 49% | HT29 colon 42% | SNB-75 CNS 42.7% | SNB-19 CNS 71.2% | U251 CNS 45.5% | PC-3 prostate 56.4% | SK-MEL-5 melanoma 32.3% | LOX IMVI melanoma 57.8% | EKVX NSCLC 64.1% | SN12C renal 68.5% | UO-31 renal 64.1% | TK-10 renal 80% | ACHN renal 75.1% | CAKI-1 renal 66.4% | A498 renal 70.8% | CCRF-CEM leukemia 49.8% | MOLT-4 leukemia 33.7%

CN(Cc1cnc2nc(N)nc(N)c2n1)c1ccc(C(=O)NC(CCC(=O)O)C(=O)O)cc1 (stereo not given)
inactive: HCT-15 colon 26.4% | HT29 colon 27.6% | SNB-75 CNS 59.6% | U251 CNS 35.7% | PC-3 prostate 62.1% | SK-MEL-5 melanoma 23.3% | UACC-62 melanoma 21.2% | LOX IMVI melanoma 13.2% | SK-MEL-28 melanoma 62.2% | SK-MEL-2 melanoma 79.6% | EKVX NSCLC 70.9% | SN12C renal 26.9% | TK-10 renal 58.8% | ACHN renal 26.8% | CAKI-1 renal 22.2% | A498 renal 35.4% | CCRF-CEM leukemia 28.8% | MOLT-4 leukemia 24.4%
active: UO-31 renal 9.25%

CCC(CCCN(CC)CCc1ccccc1)OC(=O)c1cc(OC)c(OC)c(OC)c1 (stereo not given)
inactive: HCT-15 colon 89.8% | HT29 colon 57.3% | SNB-75 CNS 65.3% | SNB-19 CNS 92.3% | U251 CNS 90.8% | PC-3 prostate 82.4% | SK-MEL-5 melanoma 91.3% | UACC-62 melanoma 90.7% | SK-MEL-2 melanoma 95.6% | EKVX NSCLC 83.8% | SN12C renal 90.2% | UO-31 renal 69.8% | TK-10 renal 72.6% | ACHN renal 82.8% | CAKI-1 renal 89.7% | A498 renal 60.2% | CCRF-CEM leukemia 98.6% | MOLT-4 leukemia 87.1%

CCN1/C(=C\c2cc[n+](CC)c3ccccc23)C=Cc2ccccc21
active: HT29 colon 8.56% | SK-MEL-5 melanoma -74.4% | LOX IMVI melanoma 4.04% | SK-MEL-28 melanoma 3% | SK-MEL-2 melanoma 0.604% | SN12C renal 8.57% | A498 renal -20.2%
inactive: HCT-15 colon 29.7% | SNB-75 CNS 14.3% | SNB-19 CNS 17.1% | U251 CNS 17% | PC-3 prostate 11.4% | EKVX NSCLC 15.8% | UO-31 renal 11.4% | TK-10 renal 22.3% | ACHN renal 15.2% | CAKI-1 renal 53.9% | CCRF-CEM leukemia 28.1% | MOLT-4 leukemia 13.2%

CCN(CC)CC(C)(C)C(=O)/C=C/c1ccc(Cl)c(Cl)c1
inactive: SNB-75 CNS 30% | EKVX NSCLC 28.2%
active: HCT-15 colon -34% | HT29 colon -47.4% | U251 CNS -45.8% | PC-3 prostate -33.8% | SK-MEL-5 melanoma 0.295% | LOX IMVI melanoma -82.4% | SK-MEL-28 melanoma -35.5% | SK-MEL-2 melanoma -33.2% | SN12C renal -43.8% | UO-31 renal -72% | TK-10 renal -34.7% | ACHN renal -42.8% | CAKI-1 renal -32.3% | A498 renal -24.3% | CCRF-CEM leukemia 5.91% | MOLT-4 leukemia 2.21%

Cc1cc(N)c2ccccc2[n+]1CCCCCCCCCC[n+]1c(C)cc(N)c2ccccc21
13.4% (inactive) and 1.53% (active): EKVX NSCLC
21.3% (inactive) and -8.96% (active): SNB-75 CNS
-51.1% (active) and 15.5% (inactive): U251 CNS
active: HT29 colon 2.09% and -13.8% | SK-MEL-5 melanoma -57.8% and -99.9% | UACC-62 melanoma -66.5% and 1.93% | SK-MEL-28 melanoma -26.4% | SK-MEL-2 melanoma -23.7% and -19.9% | SN12C renal 5.16% and 5.31% | A498 renal -7.94% | MOLT-4 leukemia -43.9% and 1.26%
6.34% (active) and 22% (inactive): CCRF-CEM leukemia
8% (active) and 14.1% (inactive): PC-3 prostate
inactive: HCT-15 colon 26.2% and 42.4% | UO-31 renal 19.2% and 65.3% | TK-10 renal 21.1% and 35.1% | ACHN renal 42.8% | CAKI-1 renal 30.9% and 69.6%
